A short description of test [1]: small molecules captured by biotinylated probe aFSTL3 – biochemical, small-molecule microarray, fluorescence 635/667, stem cell growth factor project, primary screen (AID 1064).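 Note: measures binding of the biotinylated anti-FSTL3 antibody to printed compounds.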 To be noted: higher = more signal.
Test [2] is described as follows: binders from COS7 lysate, DM2A8 probe, primary screen, torsin A project, cell lysate, small-molecule microarray, fluorescence 635/667 (AID 1065). The conditions noted are these: higher = more signal, COS7 lysate expressing mutant human TOR1A.
Test [3] is described as follows: small molecules captured by biotinylated probe aFGF2 – biochemical, small-molecule microarray, fluorescence 635/667, stem cell growth factor project, primary screen (AID 1067).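 Note: measures binding of biotinylated aFGF2 protein to printed compounds on slides; z-score merges feature fluorescence and signal-to-noise across triplicate slides.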 To be noted: higher = more signal.
The nature of test [4]: small molecules captured by biotinylated probe aFGF10 – biochemical, small-molecule microarray, fluorescence 635/667, stem cell growth factor project, primary screen (AID 1071).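 Note: score merges 667 nm spot intensity and signal to noise from triplicate slides.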 The conditions noted are these: higher = more signal.
Test [5] deals with Neurogenic locus notch homolog protein 2 (Homo sapiens) (UniProt Q04721). As to the kind of experiment: small molecules binding Notch2 protein – biochemical, small-molecule microarray, 635 nm fluorescence, stem cell growth factors, primary screen (AID 1073). The conditions noted are these: higher = more signal.
Chain of Neurogenic locus notch homolog protein 2 (Homo sapiens) (Q04721 whole entry, looked up, canonical isoform): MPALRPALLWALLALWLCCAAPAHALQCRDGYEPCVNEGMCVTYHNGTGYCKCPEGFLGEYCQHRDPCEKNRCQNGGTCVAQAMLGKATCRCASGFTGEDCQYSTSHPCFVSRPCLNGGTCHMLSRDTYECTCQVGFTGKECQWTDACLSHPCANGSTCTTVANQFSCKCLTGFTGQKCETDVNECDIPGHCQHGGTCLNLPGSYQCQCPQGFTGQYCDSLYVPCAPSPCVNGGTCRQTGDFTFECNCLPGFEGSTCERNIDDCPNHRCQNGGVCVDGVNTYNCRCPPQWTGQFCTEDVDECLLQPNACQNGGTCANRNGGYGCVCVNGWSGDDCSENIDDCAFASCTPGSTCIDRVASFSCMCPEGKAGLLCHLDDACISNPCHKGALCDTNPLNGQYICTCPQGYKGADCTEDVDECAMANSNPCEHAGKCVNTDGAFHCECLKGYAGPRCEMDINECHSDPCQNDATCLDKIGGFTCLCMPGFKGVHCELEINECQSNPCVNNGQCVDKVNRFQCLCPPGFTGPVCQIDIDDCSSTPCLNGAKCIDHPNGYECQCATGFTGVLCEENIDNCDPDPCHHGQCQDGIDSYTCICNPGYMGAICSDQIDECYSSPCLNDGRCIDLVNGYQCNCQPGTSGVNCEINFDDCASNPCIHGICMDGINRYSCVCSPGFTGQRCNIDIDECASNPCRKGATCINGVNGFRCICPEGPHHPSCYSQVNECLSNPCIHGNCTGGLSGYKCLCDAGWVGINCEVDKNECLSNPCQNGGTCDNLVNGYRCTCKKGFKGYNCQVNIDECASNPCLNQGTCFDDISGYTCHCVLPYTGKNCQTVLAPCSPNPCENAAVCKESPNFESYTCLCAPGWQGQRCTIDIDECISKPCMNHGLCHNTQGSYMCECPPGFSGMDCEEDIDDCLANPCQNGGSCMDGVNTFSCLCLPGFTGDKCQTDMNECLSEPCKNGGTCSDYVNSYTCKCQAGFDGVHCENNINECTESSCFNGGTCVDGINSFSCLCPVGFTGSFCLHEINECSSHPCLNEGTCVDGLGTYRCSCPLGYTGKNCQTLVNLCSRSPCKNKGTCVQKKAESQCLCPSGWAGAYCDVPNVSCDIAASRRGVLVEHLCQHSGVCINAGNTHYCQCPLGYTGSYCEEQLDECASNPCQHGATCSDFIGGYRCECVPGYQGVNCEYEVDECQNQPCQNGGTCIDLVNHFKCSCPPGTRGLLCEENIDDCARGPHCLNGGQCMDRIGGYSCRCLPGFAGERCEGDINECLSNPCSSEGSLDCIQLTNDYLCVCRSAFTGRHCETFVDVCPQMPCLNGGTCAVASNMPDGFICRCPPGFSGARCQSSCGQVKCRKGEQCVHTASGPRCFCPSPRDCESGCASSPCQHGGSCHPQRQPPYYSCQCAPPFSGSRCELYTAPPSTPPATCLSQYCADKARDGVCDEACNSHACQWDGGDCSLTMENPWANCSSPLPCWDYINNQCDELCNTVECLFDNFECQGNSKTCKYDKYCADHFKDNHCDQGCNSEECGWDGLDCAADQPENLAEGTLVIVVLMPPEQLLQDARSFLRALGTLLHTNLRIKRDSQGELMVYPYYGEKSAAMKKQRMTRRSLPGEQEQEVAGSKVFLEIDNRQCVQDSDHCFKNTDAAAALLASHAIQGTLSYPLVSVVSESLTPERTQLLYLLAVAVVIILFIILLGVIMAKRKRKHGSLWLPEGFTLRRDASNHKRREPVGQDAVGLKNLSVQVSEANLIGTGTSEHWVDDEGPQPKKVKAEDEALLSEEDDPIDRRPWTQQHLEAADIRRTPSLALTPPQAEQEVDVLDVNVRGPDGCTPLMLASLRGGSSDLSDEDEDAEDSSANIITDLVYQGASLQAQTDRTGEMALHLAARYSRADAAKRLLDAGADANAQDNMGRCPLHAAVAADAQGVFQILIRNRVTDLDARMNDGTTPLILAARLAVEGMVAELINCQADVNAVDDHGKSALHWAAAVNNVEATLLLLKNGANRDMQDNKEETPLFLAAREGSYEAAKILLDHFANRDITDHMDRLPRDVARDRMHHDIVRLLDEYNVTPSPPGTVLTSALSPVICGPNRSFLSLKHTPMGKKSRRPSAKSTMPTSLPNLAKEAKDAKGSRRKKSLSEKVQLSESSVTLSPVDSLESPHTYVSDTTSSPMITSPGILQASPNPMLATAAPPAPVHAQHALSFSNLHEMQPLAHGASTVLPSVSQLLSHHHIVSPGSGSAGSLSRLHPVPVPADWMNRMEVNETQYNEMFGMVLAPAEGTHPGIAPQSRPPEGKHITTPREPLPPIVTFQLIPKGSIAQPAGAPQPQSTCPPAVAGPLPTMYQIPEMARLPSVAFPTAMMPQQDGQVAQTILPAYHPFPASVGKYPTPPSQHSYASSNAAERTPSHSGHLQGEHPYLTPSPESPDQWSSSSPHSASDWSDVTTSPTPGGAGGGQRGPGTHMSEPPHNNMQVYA
Test [6] has as its target Pro-neuregulin-1, membrane-bound isoform (Homo sapiens) (UniProt Q02297). The experiment in a line: small molecules binding neuregulin-1 protein – biochemical, small-molecule microarray, fluorescence 635/667, psychiatric disease protein project, primary screen (AID 1075).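 Note: score combines 667 nm spot fluorescence with signal to noise.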 The conditions noted are these: NRG1 binding, 635 nm fluorescence, higher = more signal.
Test [7] deals with Neuregulin-1 EGF-like domain. The experiment in a line: small molecules binding NRG1 EGF domain – biochemical, small-molecule microarray, 635 nm fluorescence, primary screen (AID 1081).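 Note: binding of the protein to compounds printed on small-molecule microarray slides.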 The conditions noted are these: higher = more signal.
Test [8] in a line: FRG1 expression reporter modulators in myotubes – cell-based, C2C12 myotubes, firefly/Renilla luciferase, luminescence, FRG1 inhibition for FSHD, primary screen (AID 1084). The conditions noted are these: FRG1 promoter luciferase, higher = more signal, called active from +8 up or from −8 down.
Test [9] in a line: small molecules captured by biotinylated probe aFST – biochemical, small-molecule microarray, fluorescence 635/667, stem cell growth factor project, primary screen (AID 1086).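 Note: score merges 667 nm fluorescence with signal-to-noise of each printed compound spot.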 The conditions noted are these: higher = more signal.
The nature of test [10]: binders of probe aHhip on microarray, primary screen, stem cell growth factor project, biochemical, small-molecule microarray, fluorescence 635/667 (AID 1087).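 Note: score merges spot fluorescence at 667nm with spot signal to noise ratio.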 To be noted: higher = more signal.
The test system of test [11] is PRMT1 (protein arginine N-methyltransferase 1). The experiment in a line: small molecules binding arginine methyltransferase PRMT1 – biochemical, small-molecule microarray, 635 nm fluorescence, primary screen (AID 1088).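 Note: binding of Prmt1 protein to compounds spotted on small-molecule microarray slides.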 To be noted: higher = more signal.
Test [12] in a line: growth effects on S. cerevisiae YJM789 – YJM789 clinical isolate, OD600, 24 h, basal, primary screen (AID 1089).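 Note: growth of clinical yeast isolate S. cerevisiae YJM 789 seeded 1000 cells per well; test concentration not given here.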 To be noted: higher = more signal, called active from +8 up or from −8 down.
Test [13] can be described thus: S. pombe growth modifiers, basal conditions – strain 972, OD600, 24 h, no modulator, primary screen (AID 1090).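 Note: basal condition with compound alone and no growth modifier present; test concentration not given here.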 To be noted: S. pombe 972 growth, higher = more signal, called active from +8 up or from −8 down.
Test [14] can be described thus: budding yeast growth modifiers under rapamycin – strain BY4716, OD600, 96 h, primary screen (AID 1091). Note: test concentration not given here. The conditions noted are these: S. cerevisiae BY4716 + rapamycin, higher = more signal, called active from +8 up or from −8 down.
Test [15] concerns the target Torsin-1A-interacting protein 2 (Homo sapiens) (UniProt Q8NFQ8). As to the kind of experiment: small molecules binding lysate-expressed LULL1 – cell lysate, human LULL1 lysate, 635/667 nm fluorescence, primary screen (AID 1092).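 Note: score merges per-feature 667 nm fluorescence with signal-to-noise.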 The conditions noted are these: small-molecule microarray, hLULL1 lysate binding, 635 nm fluorescence; higher = more signal.
A short description of test [16]: optical density change of DRC41 E. coli – strain DRC41, OD650, 24 h, E. coli filamentation project, primary screen (AID 1093).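 Note: MC1000 strain lacking acrAB efflux and sulA so SOS filamentation is blocked; test concentration not given here.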 To be noted: E. coli DRC41 growth, higher = more signal, called active from +8 up or from −8 down.
Test [17] is described as follows: probe aLefty2 binding to arrayed compounds – biochemical, biotinylated probe, 635/667 nm fluorescence, primary screen (AID 1094).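 Note: score merges spot fluorescence near 667 nm with spot signal-to-noise ratio.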 The conditions noted are these: small-molecule microarray, higher = more signal.
Test [18] relates to Noggin (protein binding on small-molecule microarray). As to the kind of experiment: small molecules binding Noggin protein – biochemical, 635/667 nm fluorescence, primary screen (AID 1095).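 Note: score merges 667 nm feature fluorescence with signal to noise over triplicate slides.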 To be noted: 635 nm fluorescence, higher = more signal.
For test [19], the target named is Neurogenic locus notch homolog protein 3 (Homo sapiens) (UniProt Q9UM47). The experiment in a line: small molecules binding NOTCH3 protein – biochemical, 635/667 nm fluorescence, primary screen (AID 1096). To be noted: small-molecule microarray, 635 nm fluorescence, higher = more signal.
Test [20] in a line: probe aEGFR binding to arrayed compounds – biochemical, biotinylated probe, 635/667 nm fluorescence, primary screen (AID 1097).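 Note: probe is a biotinylated anti-EGFR antibody binding compounds printed on slides; score combines fluorescence near 667 nm and signal to noise of each spot.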 To be noted: small-molecule microarray, higher = more signal.

SMILES strings stand for the structures. Calls of active or inactive are those of the source.

Chain of Pro-neuregulin-1, membrane-bound isoform (Homo sapiens) (Q02297 whole entry, looked up, the tested form may be a part, canonical isoform): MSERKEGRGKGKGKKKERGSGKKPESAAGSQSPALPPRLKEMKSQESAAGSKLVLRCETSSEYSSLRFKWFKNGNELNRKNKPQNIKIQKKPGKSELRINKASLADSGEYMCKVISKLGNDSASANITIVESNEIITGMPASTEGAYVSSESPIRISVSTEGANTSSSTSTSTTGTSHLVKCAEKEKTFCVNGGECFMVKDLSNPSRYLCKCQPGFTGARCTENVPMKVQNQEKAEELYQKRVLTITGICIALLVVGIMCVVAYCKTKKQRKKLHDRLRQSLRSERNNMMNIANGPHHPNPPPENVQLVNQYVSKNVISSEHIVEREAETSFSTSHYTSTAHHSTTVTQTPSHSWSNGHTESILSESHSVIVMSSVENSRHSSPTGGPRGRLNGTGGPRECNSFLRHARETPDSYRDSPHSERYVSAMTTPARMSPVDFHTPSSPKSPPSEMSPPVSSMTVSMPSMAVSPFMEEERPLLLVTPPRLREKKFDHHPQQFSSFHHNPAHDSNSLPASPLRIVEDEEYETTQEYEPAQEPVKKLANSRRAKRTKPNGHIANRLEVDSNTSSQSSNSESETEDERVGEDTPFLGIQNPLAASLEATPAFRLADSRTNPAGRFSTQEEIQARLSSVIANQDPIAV
Chain of Torsin-1A-interacting protein 2 (Homo sapiens) (Q8NFQ8 whole entry, looked up): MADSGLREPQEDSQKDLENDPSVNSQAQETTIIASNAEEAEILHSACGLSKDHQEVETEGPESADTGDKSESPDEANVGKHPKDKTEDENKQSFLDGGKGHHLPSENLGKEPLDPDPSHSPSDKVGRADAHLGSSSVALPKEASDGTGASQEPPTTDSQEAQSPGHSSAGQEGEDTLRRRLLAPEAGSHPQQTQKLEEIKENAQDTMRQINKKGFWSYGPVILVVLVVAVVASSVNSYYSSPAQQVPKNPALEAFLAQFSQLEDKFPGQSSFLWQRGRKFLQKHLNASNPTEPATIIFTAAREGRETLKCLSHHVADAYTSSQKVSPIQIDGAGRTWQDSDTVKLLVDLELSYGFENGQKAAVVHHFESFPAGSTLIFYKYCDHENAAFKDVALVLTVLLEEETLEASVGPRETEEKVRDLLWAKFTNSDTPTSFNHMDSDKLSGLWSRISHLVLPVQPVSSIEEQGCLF

For the molecule `O=C(NCCN1CCOCC1)[C@@H]1c2ccccc2C(=O)N(Cc2ccccc2C(F)(F)F)[C@H]1c1ccc(CO)cc1`, the composite z-score in test [1] is -1.15; in [2], -0.438; in test [3] it was -0.319; in test [4] it was -0.613; in test [5], -1.2; in test [6], 0.875. The composite z-score is -0.755 in test [7]; 0.48 in [9]; -0.504 in test [10]; 1.56 in test [11]; 1.81 in test [15]; -0.525 in [17]. In addition, the composite z-score is -0.982 in test [18], -0.842 in [19] and -0.403 in test [20]. Besides, the z-score in test [8] is -1.79 (inactive); in test [12], -0.451 (inactive); in test [13], -0.539 (inactive); in test [14] it was -0.705 (inactive); in [16], 0.75 (inactive).

As for `[N-]=[N+]=Nc1ccccc1C[C@]1(C(=O)N2CCOCC2)N=C(c2ccc(OCCCO)cc2)O[C@H]1c1ccccc1N=[N+]=[N-]`, the composite z-score in [1] was -0.214; in [2], 1.05; in [3], 0.119; in test [4], 0.499; in [5], 1.5; in test [6], 1.68. The composite z-score is 1.36 in [7]; 1.53 in test [9]; -0.0237 in [10]; 1.53 in [11]; 3.39 in [15]; 0.166 in test [17]. In addition, the composite z-score is 1.61 in [18], 1.04 in test [19] and -0.0211 in [20]. The z-score in test [8] is -2.32 (inactive); in [12] it was -3.46 (inactive); in test [13], -10.9 (active); in test [14] it was 2.91 (inactive); in test [16], 1.2 (inactive).

As for `CCCC[C@H]1C[C@@H]1[C@@H]1N(C(C)=O)[C@H](c2cccc(OC)c2)CC12CC2`, the composite z-score is 0.116 in test [1]; -0.303 in test [2]; -0.0235 in test [3]; 0.186 in test [4]; 0.798 in [5]; -0.106 in test [6]. In addition, the composite z-score in [7] is -0.175; in [9] it was 0.657; in [10], -0.0645; in test [11] it was -0.383; in [15], 0.755; in [17], 0.116. Also, the values for the composite z-score in test [18], in test [19] and in test [20] were -0.502, -0.27 and 0.0192, respectively. For the same molecule, the z-score in test [8] was 1.8 (inactive); in test [12], -0.872 (inactive); in test [13], -8.39 (active); in test [14], -1.82 (inactive); in test [16], -0.563 (inactive).

Regarding `O=C1C[C@@](C(=O)NCc2ccccc2)(c2ccc([N+](=O)[O-])cc2)[C@@H](c2ccc(CO)cc2)N1C1CCCCC1`, the composite z-score in test [1] is -0.709; in test [2], 0.858; in [3], -0.101; in [4], 0.104; in [5] it was 0.324; in [6], 1.4. Also, the composite z-score in test [7] is 1.31; in test [9] it was 0.117; in [10] it was -0.158; in test [11], 1.57; in test [15], 3.09; in [17] it was -0.206. For the same molecule, the composite z-score in [18] is 0.65; in test [19], 0.846; in [20] it was -0.14. Also, the z-score is -1.47 (inactive) in test [8]; -1.69 (inactive) in test [12]; -0.221 (inactive) in test [13]; 1.08 (inactive) in [14]; 0.78 (inactive) in test [16].

As to `COCCOC(=O)N1C(=O)[C@@]2(c3cc(C#CC4(O)CCCCCC4)ccc31)[C@H](c1ccc(O)cc1)N1[C@H](c3ccccc3)[C@H](c3ccccc3)OC(=O)[C@H]1[C@@H]2C(=O)N1CCCCCCC1`, the composite z-score was found to be 2.85 in [1]; 0.567 in test [2]; 0.0059 in test [3]; 0.83 in [4]; 0.547 in test [5]; 0.903 in test [6]. Further, the composite z-score was found to be 1.15 in [7]; 2.06 in test [9]; 1.39 in test [10]; 1.55 in test [11]; 2.09 in [15]; 0.189 in [17]. Besides, the composite z-score in test [18] was determined as 1.3; in test [19] it was 1.06; in test [20] it was 0.0896. Moreover, the z-score in test [8] was -0.0559 (inactive); in test [12], -0.016 (inactive); in test [13] it was 0.056 (inactive); in test [14], 0.367 (inactive); in test [16], 0.709 (inactive).

Source of the values: PubChem BioAssay.
